Structures are written as SMILES. The panel holds about 83,000 compounds, 20% with a hit somewhere; the sample as a whole holds those more often.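 Cells were grown in 96-well plates and exposed to the test compound at a single concentration for 48 hours; results are reported as percent growth, with values below 10 considered active.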 Active and inactive are the calls of the source.

The subject of the first assay is SF-268 CNS. The assay is described as follows: NCI-60 one-dose screen, 48 h (100 = growth as untreated, 0 = no growth, -100 = all killed). The following applies: 10 µM unless noted.
Regarding `ClCCN(CCCl)C(c1ccccc1)c1ccc(Cl)cc1` (stereo not given), the growth was 61.5% (inactive).

Consider `CCCCn1cc(C(=O)/C(C#N)=C/c2cc3ccccc3nc2Cl)c2cc(OC)ccc21`, for which the growth is 83.1% (inactive). On the same count and under the same terms, the result for `CCCCNCCc1ccccn1` reads 107% (inactive). For the molecule `CC(=O)C1C(=O)N(C)C(=O)N(C)C1=O`, the growth was 113% (inactive). Same read-out and setting: to `CC1(C)N=C(N)N=C(N)N1c1cccc(C(=O)Nc2cccc(S(=O)(=O)F)c2)c1` belongs 112% (inactive). Still for that read-out and setting: to `C[C@]12CC[C@@H]3C4=C(CC[C@H]3[C@@H]1CC[C@@H]2O)CC(=O)CC4` belongs 99.7% (inactive). Still for that read-out and setting: to `Oc1ccccc1OB(Oc1ccccc1O)N(CCCl)CCCl` belongs 63.5% (inactive); to `NC(Cc1ccc2c(c1)OCO2)c1ccc2c(c1)OCO2` (stereo not given), 103% (inactive); to `COc1ccc(-c2ccc(OC)c(OC)c2OC)cc1`, 51.5% (inactive). `CC[C@@]1(C2O[C@@H](C3O[C@@](O)(CC)[C@H](C)C[C@@H]3C)C[C@@H]2C)CC[C@H]([C@]2(C)CCC3(C[C@H](O)[C@@H](C)[C@@H]([C@H](C)[C@@H](OC)[C@H](C)C(=O)O)O3)O2)O1` (stereo not given in full): the growth was 22.4% (inactive). On the same count and under the same terms, to `CC1(C)N=C(N)N=C(N)N1c1ccc(CCCCc2ccc(S(=O)(=O)F)cc2)c(Cl)c1` belongs 25.6% (inactive); to `COc1ccc(C2=NN(c3ccccc3)C(c3sc(N(CCCl)CCCl)nc3Cl)C2)cc1` (stereo not given), 86.8% (inactive); to `N#CC1c2ccccc2C=CN1C(=O)c1ccc(N(CCCl)CCCl)cc1` (stereo not given), 95.9% (inactive). Take `CSc1ccccc1NP1(=O)OCC(C)([N+](=O)[O-])CO1` (stereo not given): the growth was 105% (inactive).

In the case of `Cc1ccc(N)cc1[As]=[As]c1cc(N)ccc1C` (stereo not given), the growth was -83.6% (active). Still for that read-out and setting: the result for `C/C(=N/OC(=O)N(C)C)c1cc(Cl)ccc1Cl` reads 99.4% (inactive); that for `CCC(C)[C@H]1O[C@]2(C=C[C@@H]1C)C[C@@H]1C[C@@H](C/C=C(\C)[C@@H](OC3C[C@H](OC)C(O[C@H]4C[C@H](OC)[C@@H](O)[C@H](C)O4)[C@H](C)O3)[C@@H](C)/C=C/C=C3\CO[C@@H]4[C@H](O)C(C)=C[C@@H](C(=O)O1)[C@]34O)O2` (stereo not given in full), 1.66% (active); that for `CC1(C)N=C(N)N=C(N)N1c1ccc(CCCCc2ccc(S(=O)(=O)F)cc2)cc1`, 30% (inactive). Same read-out and setting: the result for `Cc1ccc(C(=O)C2CN(C)CCC2(O)c2ccc(C)cc2)cc1` (stereo not given) reads 110% (inactive); that for `O=S(=O)(O)c1ccc(-c2ccc([As](=O)(O)O)cc2)cc1`, 98.5% (inactive). Turning to `O=C1NC(=O)C(CN2C(=O)C3(c4ccccc42)[C@H](Cl)C(=O)N3c2ccccc2)C(=O)N1` (stereo not given in full), the growth is 84.7% (inactive).

Regarding `C=CCC1(CC)C(=O)NC(=S)NC1=O`, the growth was 101% (inactive). Consider `C/C(=N/OC(=O)N(C)C)c1ccc(Cl)cc1Cl`, for which the growth is 103% (inactive). Consider `CCC[CH2][Sn]([CH2]CCC)([CH2]CCC)[O]C(=O)CC`, for which the growth is -97.3% (active). Same read-out and setting: to `O=C(NCc1ccc([N+](=O)[O-])cc1)Nc1ccc(S(=O)(=O)F)cc1` belongs 89.9% (inactive); to `n1nc(-c2nonc2-c2nn[nH]n2)n[nH]1`, 122% (inactive).

With `CNC(=O)Oc1ccccc1-c1ccccc1`, the growth is 100% (inactive). For `CC1(C)N=C(N)N=C(N)N1c1ccc(OCCCCOc2ccc(S(=O)(=O)F)cc2)c(Cl)c1`, the growth is 17.9% (inactive). Same read-out and setting: to `CCCCOC(=O)c1ccccc1C(=O)O.CCCCOC(=O)c1ccccc1C(=O)O.[Cu+2]` belongs 120% (inactive). Same read-out and setting: to `O=[N+]([O-])c1ccc2cnn(CSP(=S)(c3ccccc3)c3ccccc3)c2c1` belongs 79.9% (inactive); to `NC(=O)C(Cl)Cl`, 102% (inactive). The same measure, in the same setting: the result for `CCN(CC)c1ccc(C=C2C(=O)NC(=S)NC2=O)cc1` reads 80.1% (inactive); that for `Clc1ccc(SSC(Cl)(Cl)Cl)cc1`, 104% (inactive); that for `[O]=[Sn]([CH]1CCCCC1)[CH]1CCCCC1`, -98.9% (active). Take `ClCCN(CCCl)c1nc(Cl)c(C2CC(c3ccccc3)=NN2c2ccccc2)s1` (stereo not given): the growth is 88.9% (inactive). Same read-out and setting: to `CC(=O)C1CCC2C3CC=C4CC(OC(=O)Cc5ccc(N(CCCl)CCCl)cc5)CCC4(C)C3CCC12C` (stereo not given) belongs 93.7% (inactive); to `Cc1ccccc1O`, 109% (inactive). Still for that read-out and setting: the result for `O=[N+]([O-])c1ccccc1N1CCNCC1` reads 95.2% (inactive). Consider `CC(=O)Nc1ccc(C=C2C(=O)NC(=O)NC2=O)cc1`, for which the growth is 111% (inactive).

A further assay deals with SF-295 CNS. The assay is described as above. The following applies: 10 µM unless noted.
For the molecule `ClCCN(CCCl)C(c1ccccc1)c1ccc(Cl)cc1` (stereo not given), the growth is 75.5% (inactive). On to `CCCCn1cc(C(=O)/C(C#N)=C/c2cc3ccccc3nc2Cl)c2cc(OC)ccc21`, for which the growth was 95.9% (inactive). As to `CCCCNCCc1ccccn1`, the growth is 100% (inactive). Same read-out and setting: to `CC1(C)N=C(N)N=C(N)N1c1cccc(C(=O)Nc2cccc(S(=O)(=O)F)c2)c1` belongs 84.9% (inactive); to `C[C@]12CC[C@@H]3C4=C(CC[C@H]3[C@@H]1CC[C@@H]2O)CC(=O)CC4`, 102% (inactive). Take `Oc1ccccc1OB(Oc1ccccc1O)N(CCCl)CCCl`: the growth was 102% (inactive). Still for that read-out and setting: the result for `NC(Cc1ccc2c(c1)OCO2)c1ccc2c(c1)OCO2` (stereo not given) reads 96.8% (inactive); that for `COc1ccc(-c2ccc(OC)c(OC)c2OC)cc1`, -9.72% (active); that for `CC1(C)N=C(N)N=C(N)N1c1ccc(CCCCc2ccc(S(=O)(=O)F)cc2)c(Cl)c1`, 3.69% (active).

As for `COc1ccc(C2=NN(c3ccccc3)C(c3sc(N(CCCl)CCCl)nc3Cl)C2)cc1` (stereo not given), the growth is 93.2% (inactive). As to `N#CC1c2ccccc2C=CN1C(=O)c1ccc(N(CCCl)CCCl)cc1` (stereo not given), the growth is 90.6% (inactive). Regarding `CSc1ccccc1NP1(=O)OCC(C)([N+](=O)[O-])CO1` (stereo not given), the growth was 100% (inactive). With `Cc1ccc(N)cc1[As]=[As]c1cc(N)ccc1C` (stereo not given), the growth was 73.2% (inactive).

`C/C(=N/OC(=O)N(C)C)c1cc(Cl)ccc1Cl`: the growth was 98.6% (inactive). Still for that read-out and setting: to `CCC(C)[C@H]1O[C@]2(C=C[C@@H]1C)C[C@@H]1C[C@@H](C/C=C(\C)[C@@H](OC3C[C@H](OC)C(O[C@H]4C[C@H](OC)[C@@H](O)[C@H](C)O4)[C@H](C)O3)[C@@H](C)/C=C/C=C3\CO[C@@H]4[C@H](O)C(C)=C[C@@H](C(=O)O1)[C@]34O)O2` (stereo not given in full) belongs -41.9% (active); to `CC1(C)N=C(N)N=C(N)N1c1ccc(CCCCc2ccc(S(=O)(=O)F)cc2)cc1`, 7.77% (active). For the molecule `Cc1ccc(C(=O)C2CN(C)CCC2(O)c2ccc(C)cc2)cc1` (stereo not given), the growth is 111% (inactive). For `O=S(=O)(O)c1ccc(-c2ccc([As](=O)(O)O)cc2)cc1`, the growth is 101% (inactive). For the molecule `O=C1NC(=O)C(CN2C(=O)C3(c4ccccc42)[C@H](Cl)C(=O)N3c2ccccc2)C(=O)N1` (stereo not given in full), the growth was 91.5% (inactive). The same measure, in the same setting: the result for `O=[N+]([O-])c1cc([N+](=O)[O-])c(Cl)c(Cl)c1Cl` reads 98.5% (inactive); that for `C=CCC1(CC)C(=O)NC(=S)NC1=O`, 108% (inactive). On the same count and under the same terms, to `C/C(=N/OC(=O)N(C)C)c1ccc(Cl)cc1Cl` belongs 98.6% (inactive); to `CCC[CH2][Sn]([CH2]CCC)([CH2]CCC)[O]C(=O)CC`, -81.4% (active). For `n1nc(-c2nonc2-c2nn[nH]n2)n[nH]1`, the growth was 94.5% (inactive). Same read-out and setting: to `CNC(=O)Oc1ccccc1-c1ccccc1` belongs 94.5% (inactive). The same measure, in the same setting: to `CC1(C)N=C(N)N=C(N)N1c1ccc(OCCCCOc2ccc(S(=O)(=O)F)cc2)c(Cl)c1` belongs 16.3% (inactive). As for `O=[N+]([O-])c1ccc2cnn(CSP(=S)(c3ccccc3)c3ccccc3)c2c1`, the growth is 96.3% (inactive).

In the case of `NC(=O)C(Cl)Cl`, the growth is 98.3% (inactive). As for `CCN(CC)c1ccc(C=C2C(=O)NC(=S)NC2=O)cc1`, the growth is 99.3% (inactive). Turning to `Clc1ccc(SSC(Cl)(Cl)Cl)cc1`, the growth was 103% (inactive). Turning to `[O]=[Sn]([CH]1CCCCC1)[CH]1CCCCC1`, the growth was -85.6% (active). As for `ClCCN(CCCl)c1nc(Cl)c(C2CC(c3ccccc3)=NN2c2ccccc2)s1` (stereo not given), the growth is 98.6% (inactive).

Turning to `CC(=O)C1CCC2C3CC=C4CC(OC(=O)Cc5ccc(N(CCCl)CCCl)cc5)CCC4(C)C3CCC12C` (stereo not given), the growth was 108% (inactive).

In the case of `Cc1ccccc1O`, the growth is 135% (inactive). `O=[N+]([O-])c1ccccc1N1CCNCC1`: the growth was 104% (inactive). The same measure, in the same setting: to `CC(=O)Nc1ccc(C=C2C(=O)NC(=O)NC2=O)cc1` belongs 104% (inactive).

Source of the values: PubChem BioAssay (NCI).
